{"source": "the supplement of paper PMC12067093", "about": "“Discovery and optimisation of a covalent ligand for TRIM25 and its application to targeted protein ubiquitination” (Chemical Science, 2025)", "compound": "Cc1cc(ccc1-c1ccccc1)C(=O)N1CCCN(CC1)C(=O)CCl [compound 10]", "assay": "probe-labelled cysteine peptide fold change vs DMSO (competition) (log2 fold change); higher = less target engagement (more negative = stronger competition)", "settings": "THP-1, incubation time: 4 h", "note": "About 21,000 targets were measured; listed, in parts, are those with the largest changes and a random draw of the rest.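 Also: competitive profiling in live THP-1 cells: cysteine peptides tagged with an iodoacetamide desthiobiotin (IA-DTB) probe, intensity after compound treatment relative to DMSO-treated cells.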", "data": [{"target": "TRPM4_Q8TD43_759_QSGRPGCCGGR (UniProt Q8TD43)", "values": [{"measurement": "probe-labelled cysteine peptide fold change", "setting": "10 µM", "value": -0.788}, {"measurement": "probe-labelled cysteine peptide fold change", "setting": "50 µM", "value": -2.09}]}, {"target": "UBR2_Q8IWV8_1360_ILSDEDKPLFGPLPCR (UniProt Q8IWV8)", "values": [{"measurement": "probe-labelled cysteine peptide fold change", "setting": "10 µM", "value": -0.203}, {"measurement": "probe-labelled cysteine peptide fold change", "setting": "50 µM", "value": -0.412}]}, {"target": "TPRA1_Q86W33_296_CQVDETEEPDVHLPQPYAVAR (UniProt Q86W33)", "sequence (Q86W33 whole entry, looked up)": "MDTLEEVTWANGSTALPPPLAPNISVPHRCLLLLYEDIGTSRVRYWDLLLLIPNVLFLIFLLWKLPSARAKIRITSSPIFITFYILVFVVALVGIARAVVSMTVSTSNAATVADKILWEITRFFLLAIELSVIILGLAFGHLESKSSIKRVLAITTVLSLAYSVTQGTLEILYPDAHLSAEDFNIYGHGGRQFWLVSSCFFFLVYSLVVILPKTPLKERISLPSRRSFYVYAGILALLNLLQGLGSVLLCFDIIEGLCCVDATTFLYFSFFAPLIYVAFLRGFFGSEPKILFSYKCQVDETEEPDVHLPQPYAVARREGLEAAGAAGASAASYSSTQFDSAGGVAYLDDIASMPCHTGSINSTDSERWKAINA", "values": [{"measurement": "probe-labelled cysteine peptide fold change", "setting": "10 µM", "value": -0.418}, {"measurement": "probe-labelled cysteine peptide fold change", "setting": "50 µM", "value": -1.52}]}, {"target": "UBN1_Q9NPG3_765_ELSCQAPLNK (UniProt Q9NPG3)", "sequence (Q9NPG3 whole entry, looked up)": "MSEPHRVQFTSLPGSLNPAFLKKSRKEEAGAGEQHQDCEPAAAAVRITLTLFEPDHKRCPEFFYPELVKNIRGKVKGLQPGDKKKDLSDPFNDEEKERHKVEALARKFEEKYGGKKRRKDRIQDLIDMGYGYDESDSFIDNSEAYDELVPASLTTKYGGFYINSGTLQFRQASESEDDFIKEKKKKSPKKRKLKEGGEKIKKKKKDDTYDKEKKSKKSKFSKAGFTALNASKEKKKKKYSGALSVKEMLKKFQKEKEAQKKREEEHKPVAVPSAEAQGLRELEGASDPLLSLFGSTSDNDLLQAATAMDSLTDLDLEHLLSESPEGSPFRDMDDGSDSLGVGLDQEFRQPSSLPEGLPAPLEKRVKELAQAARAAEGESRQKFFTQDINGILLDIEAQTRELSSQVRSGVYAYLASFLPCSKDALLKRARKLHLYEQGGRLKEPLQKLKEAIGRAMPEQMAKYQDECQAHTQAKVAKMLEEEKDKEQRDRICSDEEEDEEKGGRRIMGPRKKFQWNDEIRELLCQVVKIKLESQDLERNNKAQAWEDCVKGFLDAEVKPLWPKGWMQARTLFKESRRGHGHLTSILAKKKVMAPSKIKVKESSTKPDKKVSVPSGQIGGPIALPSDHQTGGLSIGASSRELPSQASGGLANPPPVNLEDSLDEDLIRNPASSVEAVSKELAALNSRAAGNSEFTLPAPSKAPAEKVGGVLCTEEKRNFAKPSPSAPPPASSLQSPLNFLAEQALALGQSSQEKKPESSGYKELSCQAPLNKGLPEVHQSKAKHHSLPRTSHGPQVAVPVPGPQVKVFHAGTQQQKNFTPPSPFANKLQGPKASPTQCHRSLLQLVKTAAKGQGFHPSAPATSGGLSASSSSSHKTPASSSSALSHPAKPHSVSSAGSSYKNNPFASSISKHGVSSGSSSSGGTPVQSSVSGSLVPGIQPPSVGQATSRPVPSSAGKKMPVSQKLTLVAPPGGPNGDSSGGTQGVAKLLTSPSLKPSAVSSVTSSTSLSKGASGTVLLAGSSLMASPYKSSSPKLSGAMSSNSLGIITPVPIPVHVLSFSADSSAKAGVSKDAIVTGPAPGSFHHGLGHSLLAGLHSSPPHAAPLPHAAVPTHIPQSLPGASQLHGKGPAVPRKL", "values": [{"measurement": "probe-labelled cysteine peptide fold change", "setting": "10 µM", "value": -0.169}, {"measurement": "probe-labelled cysteine peptide fold change", "setting": "50 µM", "value": -0.168}]}, {"target": "UBR5_O95071_572_VGVLMESVWNMNDSCR (UniProt O95071)", "values": [{"measurement": "probe-labelled cysteine peptide fold change", "setting": "10 µM", "value": -0.0405}, {"measurement": "probe-labelled cysteine peptide fold change", "setting": "50 µM", "value": 0.0537}]}, {"target": "VCPIP1_Q96JH7_219_SQECLIPVHVDGDGHCLVHAVSR (UniProt Q96JH7)", "values": [{"measurement": "probe-labelled cysteine peptide fold change", "setting": "10 µM", "value": -2.4}, {"measurement": "probe-labelled cysteine peptide fold change", "setting": "50 µM", "value": "< -5"}]}, {"target": "UBR7_Q8N806_155+158_RPYPDPEDEIPDEMIQCVVCEDWFHGR (UniProt Q8N806)", "values": [{"measurement": "probe-labelled cysteine peptide fold change", "setting": "10 µM", "value": -0.195}, {"measurement": "probe-labelled cysteine peptide fold change", "setting": "50 µM", "value": -1.14}]}, {"target": "TRMT2A_Q8IZ69_270_GGTCAVAAPFDTVHIPEATK (UniProt Q8IZ69)", "values": [{"measurement": "probe-labelled cysteine peptide fold change", "setting": "10 µM", "value": -0.0935}, {"measurement": "probe-labelled cysteine peptide fold change", "setting": "50 µM", "value": -0.357}]}, {"target": "UROS_P10746_119_IGLDTEGETCGNAEK (UniProt P10746)", "values": [{"measurement": "probe-labelled cysteine peptide fold change", "setting": "10 µM", "value": -0.0553}, {"measurement": "probe-labelled cysteine peptide fold change", "setting": "50 µM", "value": -0.0029}]}, {"target": "TWSG1_Q9GZX9_185_ISCESMGASK (UniProt Q9GZX9)", "sequence (Q9GZX9 whole entry, looked up)": "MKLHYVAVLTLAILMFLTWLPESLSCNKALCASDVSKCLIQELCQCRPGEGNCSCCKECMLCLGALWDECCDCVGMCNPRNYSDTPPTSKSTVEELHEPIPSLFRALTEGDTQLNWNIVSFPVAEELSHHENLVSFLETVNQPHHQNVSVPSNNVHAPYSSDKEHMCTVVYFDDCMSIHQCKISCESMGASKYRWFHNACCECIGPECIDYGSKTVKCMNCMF", "values": [{"measurement": "probe-labelled cysteine peptide fold change", "setting": "10 µM", "value": -0.121}, {"measurement": "probe-labelled cysteine peptide fold change", "setting": "50 µM", "value": -0.0863}]}, {"target": "TSPYL1_Q9H0U9_375_NQDLICSFFTWFSDHSLPESDK (UniProt Q9H0U9)", "values": [{"measurement": "probe-labelled cysteine peptide fold change", "setting": "10 µM", "value": 0.781}, {"measurement": "probe-labelled cysteine peptide fold change", "setting": "50 µM", "value": 1.06}]}, {"target": "UBE3D_Q7Z6J8_52_TPEGCTEIQLPAEVR (UniProt Q7Z6J8)", "values": [{"measurement": "probe-labelled cysteine peptide fold change", "setting": "10 µM", "value": 0.0793}, {"measurement": "probe-labelled cysteine peptide fold change", "setting": "50 µM", "value": 0.147}]}, {"target": "TXNDC5_Q8NBS9_350+353_FYAPWCGHCK (UniProt Q8NBS9)", "values": [{"measurement": "probe-labelled cysteine peptide fold change", "setting": "10 µM", "value": -0.375}, {"measurement": "probe-labelled cysteine peptide fold change", "setting": "50 µM", "value": -1.05}]}, {"target": "UBR7_Q8N806_155_RPYPDPEDEIPDEMIQCVVCEDWFHGR (UniProt Q8N806)", "values": [{"measurement": "probe-labelled cysteine peptide fold change", "setting": "10 µM", "value": 0.0312}, {"measurement": "probe-labelled cysteine peptide fold change", "setting": "50 µM", "value": 0.0116}]}, {"target": "UBR1_Q8IWV7_1603_NSLIELPDDYSCLLNQASHFR (UniProt Q8IWV7)", "values": [{"measurement": "probe-labelled cysteine peptide fold change", "setting": "10 µM", "value": -0.114}, {"measurement": "probe-labelled cysteine peptide fold change", "setting": "50 µM", "value": -0.631}]}, {"target": "UBA7_P41226_68_NLVLMGVGSLTLHDPHPTCWSDLAAQFLLSEQDLER (UniProt P41226)", "values": [{"measurement": "probe-labelled cysteine peptide fold change", "setting": "10 µM", "value": 0.0506}, {"measurement": "probe-labelled cysteine peptide fold change", "setting": "50 µM", "value": 0.33}]}, {"target": "TRIM59_Q8IWR1_10+13_MHNFEEELTCPICYSIFEDPR<|>IFT80_Q9P2H3-3_10+13_MHNFEEELTCPICYSIFEDPR (UniProt Q9P2H3+Q8IWR1)", "values": [{"measurement": "probe-labelled cysteine peptide fold change", "setting": "10 µM", "value": -0.194}, {"measurement": "probe-labelled cysteine peptide fold change", "setting": "50 µM", "value": -1.63}]}, {"target": "UROS_P10746_143_ESSALPLLFPCGNLKR (UniProt P10746)", "values": [{"measurement": "probe-labelled cysteine peptide fold change", "setting": "10 µM", "value": -0.128}, {"measurement": "probe-labelled cysteine peptide fold change", "setting": "50 µM", "value": -0.405}]}, {"target": "TRAPPC11_Q7Z392_615_ADCPHPIR (UniProt Q7Z392)", "values": [{"measurement": "probe-labelled cysteine peptide fold change", "setting": "10 µM", "value": 0.126}, {"measurement": "probe-labelled cysteine peptide fold change", "setting": "50 µM", "value": 0.142}]}, {"target": "TRIM33_Q9UPN9_582_GNMNCGAFQAHQMR (UniProt Q9UPN9)", "sequence (Q9UPN9 whole entry, looked up)": "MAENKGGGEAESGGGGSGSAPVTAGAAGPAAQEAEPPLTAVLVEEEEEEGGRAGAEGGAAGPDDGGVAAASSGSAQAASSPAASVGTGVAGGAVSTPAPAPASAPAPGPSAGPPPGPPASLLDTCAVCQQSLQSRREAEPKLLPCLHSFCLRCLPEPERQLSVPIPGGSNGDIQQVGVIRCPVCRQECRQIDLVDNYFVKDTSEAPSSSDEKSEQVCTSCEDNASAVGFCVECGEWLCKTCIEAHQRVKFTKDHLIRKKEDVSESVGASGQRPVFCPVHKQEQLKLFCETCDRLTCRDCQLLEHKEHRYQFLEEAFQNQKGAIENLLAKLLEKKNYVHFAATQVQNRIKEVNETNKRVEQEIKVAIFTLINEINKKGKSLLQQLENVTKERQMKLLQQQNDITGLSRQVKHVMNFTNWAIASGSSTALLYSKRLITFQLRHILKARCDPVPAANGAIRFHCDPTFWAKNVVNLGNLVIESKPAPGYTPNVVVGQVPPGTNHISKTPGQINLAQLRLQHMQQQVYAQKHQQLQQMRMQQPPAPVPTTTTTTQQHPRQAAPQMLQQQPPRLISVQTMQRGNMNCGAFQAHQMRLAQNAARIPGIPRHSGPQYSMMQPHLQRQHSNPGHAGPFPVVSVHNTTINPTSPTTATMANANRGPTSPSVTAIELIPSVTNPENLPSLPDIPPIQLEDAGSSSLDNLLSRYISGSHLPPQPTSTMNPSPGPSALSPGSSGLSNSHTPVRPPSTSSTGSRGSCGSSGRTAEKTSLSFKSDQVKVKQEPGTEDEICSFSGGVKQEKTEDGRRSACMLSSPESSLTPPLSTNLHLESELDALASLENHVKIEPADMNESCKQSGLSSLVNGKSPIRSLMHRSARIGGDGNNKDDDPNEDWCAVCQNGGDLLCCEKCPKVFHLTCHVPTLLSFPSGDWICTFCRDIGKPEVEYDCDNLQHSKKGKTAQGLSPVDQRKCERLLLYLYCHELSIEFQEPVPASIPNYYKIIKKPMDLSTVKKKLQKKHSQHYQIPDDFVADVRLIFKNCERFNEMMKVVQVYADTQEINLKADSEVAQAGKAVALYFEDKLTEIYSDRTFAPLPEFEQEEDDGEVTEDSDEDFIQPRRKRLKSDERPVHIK", "values": [{"measurement": "probe-labelled cysteine peptide fold change", "setting": "10 µM", "value": -0.217}, {"measurement": "probe-labelled cysteine peptide fold change", "setting": "50 µM", "value": -0.598}]}, {"target": "USP48_Q86UV5_652+658_KEEEELNFNEDILCPHGELCISENERR (UniProt Q86UV5)", "sequence (Q86UV5 whole entry, looked up)": "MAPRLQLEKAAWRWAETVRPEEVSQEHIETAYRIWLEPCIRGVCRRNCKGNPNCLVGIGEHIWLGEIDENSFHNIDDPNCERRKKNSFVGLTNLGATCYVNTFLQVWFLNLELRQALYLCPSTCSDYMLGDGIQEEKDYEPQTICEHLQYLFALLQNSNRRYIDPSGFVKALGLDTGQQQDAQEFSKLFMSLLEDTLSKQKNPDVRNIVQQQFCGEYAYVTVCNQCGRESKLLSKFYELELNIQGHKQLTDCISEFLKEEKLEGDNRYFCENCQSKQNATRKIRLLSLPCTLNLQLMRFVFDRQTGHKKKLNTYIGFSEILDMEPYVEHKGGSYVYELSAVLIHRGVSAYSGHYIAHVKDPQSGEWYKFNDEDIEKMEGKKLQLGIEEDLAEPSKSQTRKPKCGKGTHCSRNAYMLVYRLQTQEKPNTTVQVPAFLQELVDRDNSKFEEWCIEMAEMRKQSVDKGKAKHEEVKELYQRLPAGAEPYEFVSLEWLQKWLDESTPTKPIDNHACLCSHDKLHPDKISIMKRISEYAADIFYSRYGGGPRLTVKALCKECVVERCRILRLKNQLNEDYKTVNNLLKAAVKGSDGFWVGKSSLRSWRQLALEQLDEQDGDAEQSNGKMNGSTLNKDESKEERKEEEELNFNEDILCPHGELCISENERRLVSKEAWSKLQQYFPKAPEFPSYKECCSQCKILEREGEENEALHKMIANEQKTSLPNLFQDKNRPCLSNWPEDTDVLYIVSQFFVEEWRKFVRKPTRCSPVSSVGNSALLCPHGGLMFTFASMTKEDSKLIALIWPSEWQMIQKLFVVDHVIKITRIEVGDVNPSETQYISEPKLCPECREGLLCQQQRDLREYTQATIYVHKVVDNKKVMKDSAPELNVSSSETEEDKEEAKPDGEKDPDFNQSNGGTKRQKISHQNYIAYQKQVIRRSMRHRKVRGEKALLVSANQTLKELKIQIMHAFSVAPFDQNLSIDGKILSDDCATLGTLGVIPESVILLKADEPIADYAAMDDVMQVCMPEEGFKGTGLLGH", "values": [{"measurement": "probe-labelled cysteine peptide fold change", "setting": "10 µM", "value": -0.493}, {"measurement": "probe-labelled cysteine peptide fold change", "setting": "50 µM", "value": -1.42}]}, {"target": "UBXN7_O94888_478_KLSHLDYDITLQEAGLCPQETVFVQER (UniProt O94888)", "values": [{"measurement": "probe-labelled cysteine peptide fold change", "setting": "10 µM", "value": 0.134}, {"measurement": "probe-labelled cysteine peptide fold change", "setting": "50 µM", "value": -0.0436}]}, {"target": "TXNDC5_Q8NBS9_353_FYAPWCGHCK (UniProt Q8NBS9)", "values": [{"measurement": "probe-labelled cysteine peptide fold change", "setting": "10 µM", "value": -0.372}, {"measurement": "probe-labelled cysteine peptide fold change", "setting": "50 µM", "value": -1.61}]}, {"target": "TRMT2A_Q8IZ69_463_VIGVELCPEAVEDAR (UniProt Q8IZ69)", "values": [{"measurement": "probe-labelled cysteine peptide fold change", "setting": "10 µM", "value": -0.181}, {"measurement": "probe-labelled cysteine peptide fold change", "setting": "50 µM", "value": -1.16}]}, {"target": "VCPIP1_Q96JH7_207+219_SQECLIPVHVDGDGHCLVHAVSR (UniProt Q96JH7)", "values": [{"measurement": "probe-labelled cysteine peptide fold change", "setting": "10 µM", "value": -1.2}, {"measurement": "probe-labelled cysteine peptide fold change", "setting": "50 µM", "value": -1.48}]}, {"target": "TYSND1_Q2T9J0_17_AAEQAGCMVSASR (UniProt Q2T9J0)", "sequence (Q2T9J0 whole entry, looked up)": "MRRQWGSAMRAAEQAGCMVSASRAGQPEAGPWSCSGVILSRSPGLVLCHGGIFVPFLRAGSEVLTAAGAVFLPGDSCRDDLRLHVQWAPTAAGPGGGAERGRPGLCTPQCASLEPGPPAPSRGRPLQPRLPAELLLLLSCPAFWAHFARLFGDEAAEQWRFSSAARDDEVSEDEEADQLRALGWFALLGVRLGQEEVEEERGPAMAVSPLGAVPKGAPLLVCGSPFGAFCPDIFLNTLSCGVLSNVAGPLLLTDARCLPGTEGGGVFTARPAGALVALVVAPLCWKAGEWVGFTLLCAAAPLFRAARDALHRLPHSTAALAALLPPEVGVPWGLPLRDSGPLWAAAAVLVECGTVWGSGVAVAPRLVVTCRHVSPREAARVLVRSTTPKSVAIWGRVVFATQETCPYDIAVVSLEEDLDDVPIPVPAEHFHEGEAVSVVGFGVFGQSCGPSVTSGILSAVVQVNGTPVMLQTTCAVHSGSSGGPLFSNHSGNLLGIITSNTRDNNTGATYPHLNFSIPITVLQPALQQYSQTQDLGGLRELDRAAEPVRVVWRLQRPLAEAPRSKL", "values": [{"measurement": "probe-labelled cysteine peptide fold change", "setting": "10 µM", "value": 0.0109}, {"measurement": "probe-labelled cysteine peptide fold change", "setting": "50 µM", "value": 0.0758}]}, {"target": "USP40_Q9NVE5_50_NQGGTCYLNSLLQTLHFTPEFR (UniProt Q9NVE5)", "values": [{"measurement": "probe-labelled cysteine peptide fold change", "setting": "10 µM", "value": -0.592}, {"measurement": "probe-labelled cysteine peptide fold change", "setting": "50 µM", "value": -1.83}]}, {"target": "VLDLR_P98155_251_CPASEIQCGSGECIHK (UniProt P98155)", "values": [{"measurement": "probe-labelled cysteine peptide fold change", "setting": "10 µM", "value": -0.12}, {"measurement": "probe-labelled cysteine peptide fold change", "setting": "50 µM", "value": -0.248}]}, {"target": "TRMT1_Q9NXH9_621_GDQCCYSHSPPTPR (UniProt Q9NXH9)", "values": [{"measurement": "probe-labelled cysteine peptide fold change", "setting": "10 µM", "value": -0.0265}, {"measurement": "probe-labelled cysteine peptide fold change", "setting": "50 µM", "value": -0.0659}]}, {"target": "TUBAL3_A6NHL2_322+323_YMACCLLYR<|>TUBA1B_P68366_315+316_YMACCLLYR<|>TUBA4A_Q9BQE3_315+316_YMACCLLYR (UniProt P68366+Q9BQE3+A6NHL2)", "values": [{"measurement": "probe-labelled cysteine peptide fold change", "setting": "10 µM", "value": -0.349}, {"measurement": "probe-labelled cysteine peptide fold change", "setting": "50 µM", "value": -0.661}]}, {"target": "VAPA_Q9P0L0_128_CVFEMPNENDK (UniProt Q9P0L0)", "sequence (Q9P0L0 whole entry, looked up)": "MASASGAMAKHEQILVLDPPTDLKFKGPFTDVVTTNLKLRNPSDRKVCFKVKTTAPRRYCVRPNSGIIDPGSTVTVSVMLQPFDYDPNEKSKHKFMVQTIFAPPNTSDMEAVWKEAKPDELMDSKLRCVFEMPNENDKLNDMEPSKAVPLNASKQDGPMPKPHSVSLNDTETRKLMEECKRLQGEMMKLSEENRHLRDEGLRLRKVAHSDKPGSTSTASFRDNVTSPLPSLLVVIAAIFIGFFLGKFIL", "values": [{"measurement": "probe-labelled cysteine peptide fold change", "setting": "10 µM", "value": -0.217}, {"measurement": "probe-labelled cysteine peptide fold change", "setting": "50 µM", "value": -0.121}]}, {"target": "TTLL12_Q14166_361_PGVLLNQFPCENLLTVK (UniProt Q14166)", "values": [{"measurement": "probe-labelled cysteine peptide fold change", "setting": "10 µM", "value": -0.00778}, {"measurement": "probe-labelled cysteine peptide fold change", "setting": "50 µM", "value": -0.111}]}, {"target": "UROD_P06132_308_TVTLQGNLDPCALYASEEEIGQLVK (UniProt P06132)", "values": [{"measurement": "probe-labelled cysteine peptide fold change", "setting": "10 µM", "value": -0.0737}, {"measurement": "probe-labelled cysteine peptide fold change", "setting": "50 µM", "value": 0.0622}]}, {"target": "UBE2O_Q9C0C9_375_NCAQGEGSMAK (UniProt Q9C0C9)", "values": [{"measurement": "probe-labelled cysteine peptide fold change", "setting": "10 µM", "value": -0.0634}, {"measurement": "probe-labelled cysteine peptide fold change", "setting": "50 µM", "value": -0.156}]}, {"target": "UBA6_A0AVT1_721_ALQLLHCFPLDIR", "values": [{"measurement": "probe-labelled cysteine peptide fold change", "setting": "10 µM", "value": 0.0248}, {"measurement": "probe-labelled cysteine peptide fold change", "setting": "50 µM", "value": 0.215}]}, {"target": "UBR4_Q5T4S7_2554_AVQCLNTSSK (UniProt Q5T4S7)", "values": [{"measurement": "probe-labelled cysteine peptide fold change", "setting": "10 µM", "value": -0.27}, {"measurement": "probe-labelled cysteine peptide fold change", "setting": "50 µM", "value": -0.543}]}, {"target": "TUBA4A_P68366_4_MRECISVHVGQAGVQMGNACWELYCLEHGIQPDGQMPSDK (UniProt P68366)", "values": [{"measurement": "probe-labelled cysteine peptide fold change", "setting": "10 µM", "value": -0.0787}, {"measurement": "probe-labelled cysteine peptide fold change", "setting": "50 µM", "value": -0.408}]}, {"target": "TPRKB_Q9Y3C4_167_LSSQEESIGTLLDAIICR (UniProt Q9Y3C4)", "values": [{"measurement": "probe-labelled cysteine peptide fold change", "setting": "10 µM", "value": 0.0132}, {"measurement": "probe-labelled cysteine peptide fold change", "setting": "50 µM", "value": -0.163}]}, {"target": "VTA1_Q9NP79_87_QLGDNEAITQEIVGCAHLENYALK (UniProt Q9NP79)", "sequence (Q9NP79 whole entry, looked up)": "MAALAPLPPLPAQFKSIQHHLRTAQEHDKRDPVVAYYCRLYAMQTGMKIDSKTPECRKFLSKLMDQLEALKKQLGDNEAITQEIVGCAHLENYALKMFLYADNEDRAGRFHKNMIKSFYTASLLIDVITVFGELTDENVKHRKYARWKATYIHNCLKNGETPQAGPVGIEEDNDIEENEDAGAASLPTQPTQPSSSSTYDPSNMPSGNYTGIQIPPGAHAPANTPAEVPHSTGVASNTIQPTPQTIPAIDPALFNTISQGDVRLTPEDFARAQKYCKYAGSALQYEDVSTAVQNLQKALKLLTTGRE", "values": [{"measurement": "probe-labelled cysteine peptide fold change", "setting": "10 µM", "value": 0.0147}, {"measurement": "probe-labelled cysteine peptide fold change", "setting": "50 µM", "value": 0.136}]}, {"target": "TRIM13_O60858_106_GHLGQPLNIFCLTDMQLICGICATR (UniProt O60858)", "values": [{"measurement": "probe-labelled cysteine peptide fold change", "setting": "10 µM", "value": 0.0739}, {"measurement": "probe-labelled cysteine peptide fold change", "setting": "50 µM", "value": -0.215}]}]}
